Assay [1] can be described thus: Nuclear factor erythroid 2-related factor 2/antioxidant responsive element (Nrf2/ARE) small molecule agonists: qHTS cell viability counter screen in human keratinocytes (AID 1919968; active = well fitted curve in the direction sought with a large enough effect in the repeat runs; an effect the other way counts as inactive or inconclusive; also: nearly all actives have a fitted effect of over 55% in size; also: potency is read from the fitted curve at half-maximal effect). The procedure, abridged:
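Stably transfected HaCaT (KeratinoSens), 1,500/well. Test agents in DMSO were applied for 23 h, 37 C/5% CO2. CellTiter-Fluor was incubated 1 h before the fluorescence read.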
For orientation: qHTS replaces the single test concentration by a dilution series.

Assay [2] is described as follows: Nuclear factor erythroid 2-related factor 2/antioxidant responsive element (Nrf2/ARE) small molecule agonists: luciferase reporter gene qHTS assay in human keratinocytes (AID 1919969). Also: nearly all actives have a fitted effect of over 35% in size.
The target in assay [3] is KiSS-1 receptor (Homo sapiens) (UniProt Q969F8). Kind of assay: Human kisspeptin (KISS1R) small molecule agonists, calcium flux assay in KISS1R-HEK293 cells (AID 1920064; active = well fitted curve in the direction sought with a large enough effect in the repeat runs; an effect the other way counts as inactive or inconclusive). The procedure, abridged:
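After overnight (18 h) culture at 37 C/5% CO2, human KISS1R-HEK293 cells received calcium dye for 1 h, then test compound; emission at 540 nm (excitation 480 nm) was tracked for 3 min.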
A general note: Calcium assays in cells follow changes in intracellular calcium, usually with a dye or a luminescent sensor.

The nature of assay [4]: G protein-coupled receptor (GPCR) small molecule agonists, calcium flux assay: HEK293 wild type cell line counter screen (AID 1920065). The procedure, abridged:
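Following 18 h incubation at 37 C/5% CO2, plates got calcium dye for 1 h; compounds, ATP or DMSO were then pinned in and fluorescence followed kinetically (480/540 nm).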

The nature of assay [5]: p53 small molecule agonists, cell-based qHTS assay with human liver microsomes (AID 1963577).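 Also: p53 response element beta-lactamase reporter cells with liver microsomes plus NADPH.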 A digest of the protocol: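 HLM-supplemented p53RE-bla reporter assay: 16 h compound exposure at 37 C, microsomes and NADPH each 0.5 mg/mL final, read by fluorescence intensity.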
A short description of assay [6]: p53 small molecule agonists, cell-based qHTS assay with rat liver microsomes (AID 1963578). A digest of the protocol:
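Quantitative HTS of the Tox21 10K library: p53RE-bla cells, rat liver microsomes plus NADPH at 0.5 mg/mL final each, 16 h at 37 C, beta-lactamase fluorescence detection.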

Assay [7] is described as follows: p53 small molecule agonists, cell-based qHTS assay with human liver microsomes: qHTS cell viability counter screen (AID 1963579). Also: nearly all actives have a fitted effect of over 45% in size. The procedure, abridged: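 Viability of p53RE-bla cells is measured as CellTiter-Glo luminescence following a 16 h, 37 C incubation with compound, liver microsomes from human donors and NADPH.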
Assay [8] in a line: p53 small molecule agonists, cell-based qHTS assay with rat liver microsomes: qHTS cell viability counter screen (AID 1963580). Also: nearly all actives have a fitted effect of over 45% in size. A digest of the protocol: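 Cytotoxicity counter screen: intracellular ATP read by CellTiter-Glo luminescence in the p53 reporter wells. HCT-116 p53RE-bla cells were treated for 16 h at 37 C alongside rat liver microsomes and NADPH, each 0.5 mg/mL final.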

Assay [9] can be described thus: p53 small molecule agonists, cell-based qHTS assay (AID 1963582; active = well fitted activation curve with a large enough effect in the signal ratio in the repeat runs, not every such curve was filed as active; the % refers to the signal ratio). The procedure, abridged:
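Measured: fluorescence from cleaved LiveBLAzer substrate. System: p53RE-bla cells, 16 h compound treatment at 37 C, 2 h substrate step at room temperature.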

For assay [10], the target named is 5-hydroxytryptamine receptor 2A (Homo sapiens) (UniProt P28223). The assay can be described thus: 5-hydroxytryptamine receptor 2A (HTR2A) small molecule antagonists, cell-based qHTS assay (AID 1963586). Also: nearly all actives have a fitted effect of over 45% in size. The procedure, abridged:
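CHO cells stably expressing human HTR2A were plated for 18 h at 37 C, then loaded with calcium dye for 1 h. Compounds were preincubated 5 min at room temperature before DOI (4 nM solution) was added. Kinetic fluorescence was read for 3 min.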

Assay [11] has the same target. Kind of assay: 5-hydroxytryptamine receptor 2A (HTR2A) small molecule agonists, cell-based qHTS assay (AID 1963587). Also: nearly all actives have a fitted effect of over 30% in size. A digest of the protocol:
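Kinetic calcium-flux fluorescence (2 min, 1 sec intervals) after compound addition in agonist mode. HTR2A-CHO cells were cultured 18 h, then dye-loaded 1 h at 37 C.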

The target of assay [12] is Muscarinic acetylcholine receptor M1 (Homo sapiens) (UniProt P11229). The assay can be described thus: Cholinergic receptor muscarinic 1 (CHRM1) small molecule antagonists, cell-based qHTS assay (AID 1963588). Also: nearly all actives have a fitted effect of over 40% in size. The procedure, abridged: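 Compounds were tested at 15 concentrations in three independent runs. Dye-loaded CHRM1-CHO cells were exposed 5 min at room temperature before stimulation by acetylcholine added at 50nM. Intracellular calcium was read kinetically on FDSS for 3 min.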
Chain of Muscarinic acetylcholine receptor M1 (Homo sapiens) (P11229 whole entry, looked up): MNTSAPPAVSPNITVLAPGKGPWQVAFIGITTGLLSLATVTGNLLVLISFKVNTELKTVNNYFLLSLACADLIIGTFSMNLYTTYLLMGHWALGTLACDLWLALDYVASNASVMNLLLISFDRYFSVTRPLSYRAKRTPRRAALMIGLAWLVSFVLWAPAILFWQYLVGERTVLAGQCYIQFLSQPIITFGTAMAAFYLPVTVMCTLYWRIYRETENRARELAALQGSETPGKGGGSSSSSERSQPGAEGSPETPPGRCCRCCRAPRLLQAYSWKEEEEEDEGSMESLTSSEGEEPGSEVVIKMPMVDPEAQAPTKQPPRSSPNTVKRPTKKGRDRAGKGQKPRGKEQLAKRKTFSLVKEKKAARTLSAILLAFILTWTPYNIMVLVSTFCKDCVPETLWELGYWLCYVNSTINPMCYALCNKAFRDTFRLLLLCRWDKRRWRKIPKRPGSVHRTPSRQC

Assay [13] shares this target. The assay can be described thus: Cholinergic receptor muscarinic 1 (CHRM1) small molecule agonists, cell-based qHTS assay (AID 1963589). Also: nearly all actives have a fitted effect of over 35% in size. The procedure, abridged:
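Kinetic fluorescence (1 s intervals) of calcium-sensitive dye in human M1 CHO cells after compound addition; cells pre-incubated 18 h at 37 C/5% CO2 and dye-loaded 1 h.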

Assay [14] is described as follows: cAMP Responsive Elements (CRE) small molecule agonists, cell-based qHTS assay (AID 1963590). The procedure, abridged: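 Test agents in DMSO were incubated 3 h at 37 C/5% CO2 with CRE-bla HEK 293T cells seeded 18 h earlier; LiveBLAzer B/G FRET substrate was added and read after 2 h at room temperature.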
A short description of assay [15]: cAMP Responsive Elements (CRE) small molecule antagonists, cell-based qHTS assay (AID 1963591; active = well fitted inhibition curve with a large enough effect in the signal ratio in the repeat runs, not every such curve was filed as active; the % refers to the signal ratio). The procedure, abridged:
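Reporter line CRE-bla HEK 293T in dialyzed-FBS DMEM; cells preincubated 18 h, treated 3 h with compound plus NKH477 (0.25 uM final); LiveBLAzer FRET, 2 h RT.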

Assay [16] addresses Beta-2 adrenergic receptor (Homo sapiens) (UniProt P07550). Kind of assay: Adrenergic beta2 receptor (ADRB2) small molecule antagonists, cell-based qHTS assay (AID 1963592). Also: series mostly up to about 92 µM; nearly all actives have a fitted effect of over 50% in size. The procedure, abridged:
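Assay format: CHO-ADRB2 cells, 18-20hr seeding at 37C/5% CO2, then compound plus 1nM isoproterenol agonist mix for 0.5hr RT. Homogeneous time-resolved fluorescence cAMP detection after 1hr, expressed as 665/615 nm ratio.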

The target in assay [17] is D(2) dopamine receptor (Homo sapiens) (UniProt P14416). Kind of assay: Dopamine D2 receptor (DRD2) small molecule agonists, cell-based qHTS assay (AID 1963594). Also: nearly all actives have a fitted effect of over 35% in size. A digest of the protocol: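 cAMP accumulation in DRD2-HEK293 cells measured by HTRF after 1 h detection; compounds added 10 min before NKH477 (200nM […]) forskolin-analogue stimulation, 30 min at room temperature, with Ro20-1724 present at 0.1 mM final.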
Chain of D(2) dopamine receptor (Homo sapiens) (P14416 whole entry, looked up): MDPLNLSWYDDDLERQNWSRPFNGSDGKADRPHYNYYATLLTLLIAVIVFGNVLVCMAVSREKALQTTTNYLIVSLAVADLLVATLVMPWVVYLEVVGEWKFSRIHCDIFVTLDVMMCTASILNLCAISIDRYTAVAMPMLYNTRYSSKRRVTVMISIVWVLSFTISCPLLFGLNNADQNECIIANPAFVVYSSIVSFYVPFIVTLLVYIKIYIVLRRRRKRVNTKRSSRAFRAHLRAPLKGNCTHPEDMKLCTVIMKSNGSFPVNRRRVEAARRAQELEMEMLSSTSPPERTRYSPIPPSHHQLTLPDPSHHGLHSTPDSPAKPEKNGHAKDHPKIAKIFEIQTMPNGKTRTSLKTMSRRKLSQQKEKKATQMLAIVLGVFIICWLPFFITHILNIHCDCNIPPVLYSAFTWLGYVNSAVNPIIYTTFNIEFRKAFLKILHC

Assay [18] shares this target. The assay can be described thus: Dopamine D2 receptor (DRD2) small molecule antagonists, cell-based qHTS assay (AID 1963595; active = well fitted inhibition curve with a large enough effect in the signal ratio in the repeat runs, with a control signal flat; the % refers to the signal ratio). The procedure, abridged: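 Human DRD2 antagonist qHTS measuring cAMP by HTRF. The cells are exposed to compound for 10 min, then to NKH477 (200 nM) and quinpirole (12 nM) for 30 min at RT, with Ro20-1724 (0.1 mM) present throughout.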
Assay [19] in a line: p53 small molecule agonists, cell-based qHTS assay: qHTS cell viability counter screen (AID 1963581). Also: nearly all actives have a fitted effect of over 45% in size. The procedure, abridged: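 qHTS counter screen: 16 h compound exposure at 37 C of p53RE-bla HCT-116 cells (4,000 per well, seeded 5 h prior), cell viability by ATP luminescence.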

A number with no mark means an inactive call. Records with an inconclusive call do not appear. Calls of active or inactive are those of the source. Unless noted, calls follow the shape of the full dose curve.

Chain of Beta-2 adrenergic receptor (Homo sapiens) (P07550 whole entry, looked up): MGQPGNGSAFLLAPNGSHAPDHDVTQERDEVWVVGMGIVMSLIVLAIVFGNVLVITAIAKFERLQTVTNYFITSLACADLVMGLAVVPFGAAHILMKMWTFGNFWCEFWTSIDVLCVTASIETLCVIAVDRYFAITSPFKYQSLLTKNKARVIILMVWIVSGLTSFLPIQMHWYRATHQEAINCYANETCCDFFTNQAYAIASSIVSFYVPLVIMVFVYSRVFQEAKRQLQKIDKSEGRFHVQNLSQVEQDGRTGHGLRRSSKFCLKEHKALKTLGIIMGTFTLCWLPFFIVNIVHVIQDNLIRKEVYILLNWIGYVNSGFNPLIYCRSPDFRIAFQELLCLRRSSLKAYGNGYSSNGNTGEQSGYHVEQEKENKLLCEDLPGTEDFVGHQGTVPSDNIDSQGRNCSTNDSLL
Chain of KiSS-1 receptor (Homo sapiens) (Q969F8 whole entry, looked up): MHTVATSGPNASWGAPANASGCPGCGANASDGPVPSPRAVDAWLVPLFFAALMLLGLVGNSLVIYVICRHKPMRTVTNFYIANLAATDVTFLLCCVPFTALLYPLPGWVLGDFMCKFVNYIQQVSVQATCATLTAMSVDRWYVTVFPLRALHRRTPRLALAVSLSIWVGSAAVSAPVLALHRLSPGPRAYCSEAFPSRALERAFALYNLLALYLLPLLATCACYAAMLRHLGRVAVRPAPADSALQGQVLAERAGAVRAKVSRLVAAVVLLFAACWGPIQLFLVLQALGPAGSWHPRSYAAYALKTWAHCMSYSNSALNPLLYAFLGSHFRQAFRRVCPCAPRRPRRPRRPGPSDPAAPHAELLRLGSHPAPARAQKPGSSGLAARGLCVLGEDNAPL
Chain of 5-hydroxytryptamine receptor 2A (Homo sapiens) (P28223 whole entry, looked up): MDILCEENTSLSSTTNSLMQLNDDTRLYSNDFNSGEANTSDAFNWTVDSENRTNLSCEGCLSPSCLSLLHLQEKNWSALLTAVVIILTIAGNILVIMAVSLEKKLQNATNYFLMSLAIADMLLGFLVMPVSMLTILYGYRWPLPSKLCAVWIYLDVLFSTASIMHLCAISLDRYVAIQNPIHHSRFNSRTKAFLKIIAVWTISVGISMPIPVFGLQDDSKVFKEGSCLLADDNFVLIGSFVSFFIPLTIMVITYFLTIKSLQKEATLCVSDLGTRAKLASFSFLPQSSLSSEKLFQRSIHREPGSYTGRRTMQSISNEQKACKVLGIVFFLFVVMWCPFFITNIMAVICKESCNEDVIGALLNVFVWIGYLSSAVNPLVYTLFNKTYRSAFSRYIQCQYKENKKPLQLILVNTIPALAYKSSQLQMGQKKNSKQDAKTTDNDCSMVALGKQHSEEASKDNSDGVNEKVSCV

As to `CC1OC(=O)C(C)OC1=O` (configuration not stated), the Potency result in assay [1], in [2], in assay [5], in [6], in [7] and in assay [8] was “inactive” in each case. In addition, the Potency entry in assay [9], in assay [10], in assay [11], in [12], in assay [13] and in [14] was “inactive” throughout. Besides, the Potency entry in assay [15], in assay [16], in assay [17] and in assay [18] was “inactive” throughout. In addition, the outcome in assay [3] and in assay [4] was inactive.

Regarding `CCCCCCCCCCCCOC(=O)c1ccc(O)cc1`, the Potency in assay [1] is 43.6 µM (active). Also, the Potency entry in [2], in [5], in [6], in [7], in assay [8] and in assay [9] was “inactive” each time. The Potency entry in assay [10], in [11], in assay [12], in assay [13], in assay [14] and in assay [18] was “inactive” each time. The outcome in [3] and in [4] was inactive.

Consider `CO[C@H]1O[C@H](CO)[C@@H](O)[C@H](O)[C@H]1O`, for which the Potency result in assay [1], in assay [2], in assay [5], in assay [6], in assay [7] and in [19] was “inactive” in each case. For the same compound, the Potency entry in [9], in assay [11], in assay [12], in assay [13], in assay [14] and in assay [15] was “inactive” throughout. In addition, the Potency result in assay [16], in [17] and in [18] was “inactive” each time. Also, the result in assay [3] and in [4] was inactive.

As to `CN[C@@H]1[C@H](O)[C@H](NC)[C@H]2O[C@@]3(O)C(=O)C[C@@H](C)O[C@H]3O[C@@H]2[C@H]1O`, the Potency result in assay [1], in assay [2], in assay [5], in assay [6], in assay [7] and in assay [8] was “inactive” throughout. In addition, the Potency entry in assay [9], in assay [14], in [15], in assay [16], in [17] and in assay [18] was “inactive” in each case. The result in assay [3] and in [4] was inactive.

As to `ON=C1CCCC1`, the Potency entry in assay [1], in assay [2], in assay [5], in assay [6], in [7] and in assay [19] was “inactive” throughout. Besides, the Potency entry in assay [9], in [10], in assay [11], in assay [13], in [14] and in [16] was “inactive” throughout. Besides, the Potency result in assay [17] and in assay [18] was “inactive” in each case. For the same compound, the result in assay [3] and in [4] was inactive.

With `C=C(C)CCCC`, the Potency entry in [1], in assay [2], in assay [5], in assay [6], in [7] and in [19] was “inactive” each time. Further, the Potency result in [10], in [11], in assay [12], in [13], in assay [14] and in [15] was “inactive” throughout. Besides, the Potency result in assay [16], in assay [17] and in [18] was “inactive” in each case. Further, the outcome in assay [3] and in assay [4] was inactive.

As for `CCCCCC[C@@H](O)C/C=C\CCCCCCCC(=O)OCC(O)CO` (some centres not stated), the Potency entry in assay [1], in assay [2], in assay [5], in [6], in assay [7] and in assay [19] was “inactive” in each case. Also, the Potency entry in assay [9], in assay [10], in assay [11], in [13], in [16] and in [17] was “inactive” throughout. The Potency entry in assay [18] was “inactive”. The outcome in assay [3] and in assay [4] was inactive.

The record behind these values is PubChem BioAssay (Tox21).
